Source: PubChem BioAssay (The Scripps Research Institute Molecular Screening Center)
FBW7 act = activators of human E3 ligase FBW7. AlphaScreen FBW7–phospho-cyclin E peptide binding, activator screen. normalized activity (activation), % at 26.1 µM. hit rate 0.13% among 650,000; in the data active = normalized activity above about 1.9%;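 note: purified mutant Fbw7 with reduced substrate affinity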
MITF inh = human MITF inhibition, primary screen; AlphaScreen MITF homodimerization, bead proximity signal; O75030; inhibition, % at 2.6 µM; hit rate 0.91% among 650,000; AID 1259374; in the data active = inhibition above about 50%
GPR151 ag = activators of human GPR151; hit rate 1% among 650,000; AID 1508602; Q8TDV0; PathHunter beta-arrestin GPR151 cells, luminescence; activation, % at 11.2 µM; in the data active = activation above about 4.9%
Target sequence (Q8TDV0 whole entry, looked up): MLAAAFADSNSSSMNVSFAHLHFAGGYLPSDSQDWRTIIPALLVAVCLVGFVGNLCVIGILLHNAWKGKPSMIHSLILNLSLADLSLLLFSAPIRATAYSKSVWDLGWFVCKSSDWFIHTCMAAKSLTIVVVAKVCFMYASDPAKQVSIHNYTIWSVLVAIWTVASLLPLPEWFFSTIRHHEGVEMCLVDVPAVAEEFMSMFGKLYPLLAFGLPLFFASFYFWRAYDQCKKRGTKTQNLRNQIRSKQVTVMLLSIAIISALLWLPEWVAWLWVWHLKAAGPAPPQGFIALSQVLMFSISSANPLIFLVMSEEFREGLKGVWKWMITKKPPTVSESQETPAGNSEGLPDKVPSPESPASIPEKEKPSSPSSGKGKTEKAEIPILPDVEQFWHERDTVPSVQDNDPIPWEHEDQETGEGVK
TEAD-YAP inh = TEAD-YAP interaction inhibition; HEK-TIYL cells, TEAD-Gal4/YAP UAS-luciferase luminescence; inhibition, % at 9.12 µM; hit rate 1.4% among 640,000; in the data active = inhibition above about 32%
MITF confirm = confirmation of human MITF inhibitors; AlphaScreen MITF homodimerization, biotin/His-MITF beads; shares compounds with MITF inh; hit rate 16% among 4,700; AID 1259372; inhibition, % at 2.6 µM;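 active = inhibition above a cutoff derived from the DMSO control wells, cut at about 28% in these data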;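 note: inhibitors lower the bead chemiluminescence by keeping MITF from dimerizing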
AlphaScreen DR = counter-screen: compounds optically interfering with AlphaScreen. hit rate 6% among 480. AlphaScreen optical interference counterscreen, cell-free. IC50, µM. shares compounds with MITF inh; call rule not given here
AS interf ctr = AlphaScreen optical interference, counter-screen; LysRS AlphaScreen counterscreen, signal interference, triplicate; shares compounds with MITF inh; AID 1259376; hit rate 7.6% among 4,700; inhibition, % at 2.6 µM;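 active = inhibition above a cutoff derived from the DMSO control wells, cut at about 30% in these data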
Hits are given with their value; n = inactive; x = no result shown. Compounds with a hit are over-represented: about 3.4% of the library has one in this group of screens.

SMILES	FBW7 act	MITF inh	GPR151 ag	TEAD-YAP inh	MITF confirm	AS interf ctr	others
O=C(NCC(c1ccsc1)N1CCCCCC1)c1c(F)cccc1F (centres undefined)	n	84.4	n	n	n	n
Cc1cnc(NCc2ccc3c(c2)OCO3)nc1Nc1ccc2c(c1)OCO2	n	n	n	n	x	x
COc1cccc(CN2CCN(C(=O)c3cccc4ccccc34)CC2)c1OC	n	54	n	n	n	n
O=C(CN1CCN(Cc2cccc3ccccc23)CC1)c1ccco1	n	67.2	n	n	n	n
CCOc1ccc(NC(=S)NCC(C)C)cc1	n	n	n	n	x	x
CC1CC(C)CN(CC(=O)Nc2c3c(nc4ccccc24)CCC3)C1 (centres undefined)	n	74	n	n	n	n
COc1ccc(-c2nc(-c3ccc(O)c(O)c3)[nH]c2-c2ccccc2)cc1OC	n	n	n	n	x	x
Cc1nnc(SCC(=O)Nc2ccc(Cl)c(Cl)c2)s1	n	n	n	n	x	x
COc1cc(=O)n2c(c1C(=O)N1CCCC1)CCN(Cc1ccc(C)s1)CC2	n	n	n	n	x	x
Cc1ccc(NC(=O)c2nnn(Cc3ccccc3Cl)c2N)c(C)c1	n	n	n	n	x	x
O=C(NCC(O)C(=O)N1CCOCC1)c1cc(Nc2ccc3[nH]ncc3c2)ccn1 (centres undefined)	n	n	n	n	x	x
O=C(NCc1ccccc1)C1CC(=O)N(c2ccccc2)C1 (centres undefined)	n	n	n	n	x	x
COc1cc(CN2CCN(c3ccccc3)CC2)cc([N+](=O)[O-])c1O	n	52	n	n	n	n
O=C(Cn1nc2ccccc2n1)N/N=C/c1ccccc1F	n	54.1	n	n	n	n
O=C1c2cccc3c(N4CCOCC4)ccc(c23)C(=O)N1c1cc(Cl)ccc1O	n	n	n	n	x	x
C=CCc1ccc(OCCCCCN2CCOCC2)c(OC)c1	n	59	n	n	n	n
COc1ccccc1Nc1nc(-c2sc(C)nc2C)cs1	n	n	n	n	x	x
CC(=O)Nc1ccc(Nc2ccnc(Nc3ccncn3)n2)cc1	n	n	n	n	x	x
CC(C)(C)c1ccc(S(=O)(=O)N2CCc3nc4ccccc4c(C(=O)O)c3C2)cc1	n	51	n	n	n	n
Cc1cccc(Cl)c1OCCOCCNCCN	n	61	n	n	n	n
OCC1CCCN1c1nccc(Nc2ccccc2)n1 (centres undefined)	n	n	n	n	x	x
O=[N+]([O-])c1ccccc1CN1CCN(CCOCCO)CC1	n	62	n	n	n	n
COc1ccc(CN2CCN(C(=O)c3cccnc3)CC2)cc1Br	n	59.5	n	n	n	n
Cc1cccn2c(CNC3CCCc4ccccc43)c(C(=O)N3CCOCC3)nc12 (centres undefined)	n	n	n	n	x	x
COc1cccc(CNCC(=O)Nc2ccc(N3CCCCCC3)cc2)c1	n	53.3	n	n	n	n
SMILES	FBW7 act	MITF inh	GPR151 ag	TEAD-YAP inh	MITF confirm	AS interf ctr	others
CCn1c(SCC(=O)NNC(=O)COc2c(C)cccc2C)nc2ccccc21	n	n	n	n	x	x
COc1cc(OC)c(OC)cc1CN1CCN(Cc2cccc(Br)c2)CC1	n	73	n	n	n	n
CCOC(=O)C1CCCc2c1[nH]c1c(C(=O)n3ccnc3)cccc21 (centres undefined)	n	n	n	n	x	x
CC(=O)Nc1ccc(NS(=O)(=O)c2ccccc2[N+](=O)[O-])cc1	n	n	n	n	x	x
N#Cc1cc([N+](=O)[O-])ccc1NC(=O)COC(=O)c1cc(-c2ccco2)nc2ccccc12	n	51	n	n	41	n	AlphaScreen DR=n
CC(=O)C(C)n1c(=O)c2c(nc3n(-c4cccc(C)c4)c(C)cn23)n(C)c1=O (centres undefined)	n	n	n	n	x	x
COc1ccc(CN2CCN(C3CCC(C)CC3)CC2)cc1 (centres undefined)	n	73	n	n	n	n
CC1(C)CC(=O)C=C(Nc2sc3c(c2C(N)=O)CCCC3)C1	n	81	n	n	n	33
COc1ccc(C2CC(c3c(-c4ccccc4)c4cc(Br)ccc4[nH]c3=O)=NN2C(=O)c2ccc(C)cc2)cc1 (centres undefined)	n	n	n	n	x	x
Nc1c(Br)cc2c(c1Br)C(=O)c1ccccc1C2=O	n	n	n	n	x	x
COc1cc(OC)cc(C(=O)N2CCN(Cc3ccccc3[N+](=O)[O-])CC2)c1	n	61	n	n	n	n
C=CCNS(=O)(=O)c1cccc(C(C)=O)c1	n	n	n	n	x	x
Cc1cccc(CN2CCN(CCCc3ccccc3)CC2)c1	n	69	n	n	n	n
COc1cc(NC(=O)COC(=O)Cc2cccc3ccccc23)c(C)cc1[N+](=O)[O-]	n	n	n	n	x	x
